Data from PubChem BioAssay.

assay: small-molecule microarray binders of probe aNog, primary screen, biochemical, biotinylated probe, 635/667 nm fluorescence (AID 1115); conditions: higher = more signal;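 also: probe is biotinylated aNog protein used at 0.15 µg/mL for 1 h at 4 C; z-score combines 667 nm fluorescence of each spot with its signal to noise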

SMILES	composite z-score
C=CCC(OC(C)=O)[C@@H]1[C@@H](N(Cc2cc3ccccc3o2)C(=O)c2ccc(C)cc2)c2cc(OCCCO)ccc2N1C(=O)Cc1ccc2ccccc2c1 (stereo partly specified)	-0.322
COC(=O)[C@H](Cc1ccccc1)N1CC(/C=C/C2CC2)=C[C@@H]1[C@@H](O)Cc1ccccc1	0.131
C=C1C2CC3C(=C4C(CO[C@@H]4[C@H]4CCCN4S(=O)(=O)c4ccccc4[N+](=O)[O-])C4C(=O)N(C)C(=O)C34)CC2C(=O)N1C (stereo partly specified)	0.0473
[N-]=[N+]=Nc1ccccc1C[C@]1(C(=O)NCc2ccccc2)N=C(c2ccc(OCCCO)cc2)O[C@H]1c1ccccc1	1.85
COc1ccccc1CN1C(=O)c2ccccc2[C@](Cc2ccccc2I)(C(=O)NC(C)C)[C@@H]1c1ccc(CO)cc1	-0.402
O=C1NC(=O)C2C1C=CC(C(O)c1ccc3c(c1)OCO3)N2Nc1ccccn1 (stereo unspecified)	0.677
[N-]=[N+]=NCc1ccccc1C[C@@]1(C(N)=O)N=C(c2ccc(OCCCO)cc2)O[C@@H]1c1ccccc1CN=[N+]=[N-]	1.08
COCCCNC(=O)[C@]1(Cc2ccccc2CN=[N+]=[N-])N=C(c2ccc(OCCCO)cc2)O[C@@H]1c1ccccc1	-0.225
COCCOC(=O)N1C(=O)[C@@]2(c3cc(C#CC4(O)CCCCCC4)ccc31)[C@H](C(=O)N1CCCCCCC1)[C@H]1C(=O)O[C@H](c3ccccc3)[C@H](c3ccccc3)N1[C@@H]2c1ccc(OCCO)cc1	2.98
CN(C)CCCCNC(=O)[C@H]1C[C@H]2C(=O)N3CCC[C@H]3C(=O)N2[C@H]1c1ccc(O)cc1	0.39
O=C1O[C@H](c2ccccc2)[C@H](c2ccccc2)N2[C@H]1[C@@H](C(=O)O)[C@]1(C(=O)Nc3ccccc31)[C@H]2c1ccc(O)cc1	0.101
C=CC[C@@]1(C(=O)O)N=C(c2ccc(OCCCO)cc2)O[C@@H]1c1ccccc1	2.02
CN1C(=O)C2C(C1=O)C1C=C(c3ccc(CO)cc3)C2C(c2cccs2)N1Cc1cccc(OC(F)(F)F)c1 (stereo unspecified)	-0.251
COc1cc(CO)cc(I)c1O[C@H]1C=C(C(=O)NCCO)C[C@@H](N(CC2CCCCC2)C(=O)c2ccc(C(F)(F)F)cc2)[C@@H]1O	-0.144
C=C(/C=C/CNS(=O)(=O)c1ccc(C)cc1)[C@H](O)[C@H]1CCCN1S(=O)(=O)c1ccccc1[N+](=O)[O-]	-0.272
C=CCN1C(=O)[C@@]2(O[C@@H](CCO)[C@H]([Si](C)(C)c3ccc(OC)cc3)[C@H]2C)c2cc(N3C(=O)c4ccccc4Oc4ccccc43)ccc21	0.0061
COCCOC(=O)N1C(=O)[C@@]2(c3cc(C#CCNC(N)=O)ccc31)[C@H](C(=O)N1CCCCCCC1)[C@H]1C(=O)O[C@H](c3ccccc3)[C@H](c3ccccc3)N1[C@@H]2c1ccc(O)cc1	-0.456
Cc1ccc(S[C@]2(C(=O)NCc3ccccc3)CC(=O)N(C(C)C)[C@@H]2c2ccc(CO)cc2I)cc1	0.962

SMILES	composite z-score
CCOC(=O)C1=CC[C@@H](c2ccc([N+](=O)[O-])cc2)N(S(=O)(=O)c2ccc(C)cc2)[C@H]1c1ccccc1	0.506
COc1ccc([Si](C)(C)[C@H]2[C@H](CCn3cc([C@H](O)c4ccccc4)nn3)O[C@@]3(C(=O)N(Cc4ccc(N5CCC5=O)cc4)c4ccccc43)[C@@H]2C)cc1	-0.103
COc1cc2c(cc1OC)CN(C(=O)[C@H]1[C@@H]3C(=O)O[C@@H](c4ccccc4)[C@@H](c4ccccc4)N3[C@@H](c3ccc(OCCO)cc3)[C@]13C(=O)Nc1ccc(C#CCCO)cc13)CC2	0.033
COc1ccc(NN2C(C(O)c3ccco3)C=CC3C(=O)N(C4CCCCC4)C(=O)C32)cc1 (stereo unspecified)	0.353
NC(=O)N1C(=O)C2C(C1=O)C1C=C(c3ccc(CO)cc3)C2C(C2CC2)N1Cc1sc2ccccc2c1Cl (stereo unspecified)	0.264
CON(C)C(=O)C=C1C[C@@H](c2cccc(Cl)c2)O[C@@H](c2cccc(Cl)c2)O1	-0.389
O=C1O[C@@H](c2ccccc2)[C@@H](c2ccccc2)N2[C@@H](c3ccccc3OCCO)[C@]3(C(=O)Nc4ccccc43)[C@@H](C(=O)NC[C@H](O)c3ccccc3)[C@H]12	-0.0161
C=C(/C(=C/C[C@@H](OC(=O)c1ccncc1)c1ccc(OCCO)cc1)c1cc(C(=O)OC)ccc1OC)C(C)C	-0.45
COCCOC(=O)N1C(=O)[C@@]2(c3cc(C#Cc4ccc(OC)cc4)ccc31)[C@H](C(=O)NC[C@H](O)c1ccccc1)[C@H]1C(=O)O[C@H](c3ccccc3)[C@H](c3ccccc3)N1[C@@H]2c1ccc(O)cc1	0.369
[N-]=[N+]=NCc1ccccc1[C@H]1OC(c2ccc(OCCCO)cc2)=N[C@@]1(CCS(=O)(=O)c1ccccc1)C(N)=O	1.4
COc1ccc([Si](C)(C)[C@@H]2[C@@H](CCO)O[C@]3(C(=O)N(Cc4cccc(N5C(=O)c6cccc7cccc5c67)c4)c4ccccc43)[C@H]2C)cc1	0.0601
CC(C)CNC(=O)[C@@H]1c2ccccc2C(=O)N(Cc2cc(F)cc(C(F)(F)F)c2)[C@H]1c1ccc(CO)cc1	-0.579
C=CCN1C(=O)[C@]2(CC=C)N=C(c3ccc(OCCCO)cc3)O[C@@H]2c2ccccc21	0.0962
COC(=O)C1(Cc2ccccc2)C=C2C(=C(C(C)C)C(=O)C2C)CN1 (stereo unspecified)	0.593
C=C(C(=O)CC[C@H](OC(=O)c1cccnc1)c1ccc(CO)o1)C(C)C	0.013
COc1ccc(C(O)C2C=CC3C(=O)N(c4ccccc4)C(=O)C3N2Nc2ccc(C#N)cc2)c2ccccc12 (stereo unspecified)	1.45
NC(=O)NCC#Cc1ccc2c(c1)[C@]1(C(=O)N2)[C@H](C(=O)Nc2nc3ccccc3s2)[C@H]2C(=O)O[C@H](c3ccccc3)[C@H](c3ccccc3)N2[C@@H]1c1ccc(O)cc1	0.23
COc1ccc(C#Cc2ccc3c(c2)[C@]2(C(=O)N3)[C@H](C(=O)N3CCc4cc(OC)c(OC)cc4C3)[C@H]3C(=O)O[C@H](c4ccccc4)[C@H](c4ccccc4)N3[C@@H]2c2ccc(O)cc2)cc1	0.272
